# Screens: PubChem, National Center for Advancing Translational Sciences (NCATS)
# Hits are enriched below; roughly 11% of the tested compounds scored in any of these assays.
# PNC assembly inh – High Content Assay for Compounds that inhibit the Assembly of the Perinucleolar Compartment. PC3M PTB-GFP, PNC prevalence imaging, 16 h; active compounds read low. activity change (PNC), negative = inhibition, % at 10 µM. 140,000 tested, 3.1% active;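 active = readout at or below -70, meaning at least 70% loss of cells showing the perinucleolar compartment, a nuclear body marking cancer cells; inconclusive = readout between -30 and a set limit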
#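 Read-out is percentage of cells bearing a perinucleolar compartment, from automated 20x imaging of fixed, Hoechst-stained PC3M PTB-GFP cells. Cells were seeded 4 h, then exposed 16 h to compound (23 nl of library stock) in duplicate plates.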
# ALDH1A1 block – qHTS Assay for Inhibitors of Aldehyde Dehydrogenase 1 (ALDH1A1); 220,000 tested, 7.3% active; AID 1030, 2008; Potency, µM (doses to about 75.3 µM), actives largely listed as inhibitors; Purified ALDH1A1, NADH fluorescence, propionaldehyde substrate
# HPGD inh – qHTS Assay for Inhibitors of HPGD (15-Hydroxyprostaglandin Dehydrogenase); 15-hydroxyprostaglandin dehydrogenase [NAD(+)] (Homo sapiens), P15428; purified HPGD, NADH fluorescence kinetic, PGE2 substrate; Potency, µM, hits mostly inhibitors; 150,000 tested, 4.3% active
# Target sequence (P15428 whole entry, looked up): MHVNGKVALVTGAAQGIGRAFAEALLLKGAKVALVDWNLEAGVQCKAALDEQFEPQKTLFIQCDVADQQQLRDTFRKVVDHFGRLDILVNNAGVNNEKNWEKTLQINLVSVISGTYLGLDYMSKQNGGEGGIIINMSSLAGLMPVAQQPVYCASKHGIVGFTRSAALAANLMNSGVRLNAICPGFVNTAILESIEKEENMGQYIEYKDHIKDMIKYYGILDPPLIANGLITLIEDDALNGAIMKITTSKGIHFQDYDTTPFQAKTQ
#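 20 nM HPGD preincubated 15 min at room temperature with compound in 50 mM Tris-HCl pH 8, 0.01% Tween 20. Started with 1 mM NAD+ and 30 uM prostaglandin E2; NADH fluorescence (360/450 nm) read 5 times over 30-s intervals, last minus first.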
# Hits are given with their value; 0 = inactive; ? = inconclusive; - = no result given; ! = repeats disagree; [ ] = dose if it differs, or a comment. Unless noted, calls come from the whole dose curve; as a rule, active = well fitted inhibition curve with a large enough effect (not every such curve was filed as active); inconclusive = small, poorly fitted or top-dose-only effect, or another doubt; inactive = no such curve, though single readings can be large or run the other way.
SMILES,PNC assembly inh,ALDH1A1 block,HPGD inh
O=C(O)c1ccccc1Nc1cccc(C(F)(F)F)c1,0,0,28µM!
C[C@@]12CC[C@H]3[C@@H](CCC4=CC(=O)CC[C@]43C)[C@H]1CC[C@H]2C(=O)CO,-,5µM,0
Nc1ccc([N+](=O)[O-])cc1[N+](=O)[O-],-,0,0
CC(C)C[C@H](NC(=O)[C@H](Cc1ccccc1)NC(=O)CNC(=O)CNC(=O)[C@@H](N)Cc1ccc(O)cc1)C(=O)N[C@@H](CCCN=C(N)N)C(=O)N[C@@H](CCCCN)C(=O)N[C@@H](Cc1ccc(O)cc1)C(=O)N1CCC[C@H]1C(=O)N[C@@H](CCCCN)C(=O)O,-,0,-
CCCCCCCCCCCCCl,-,0,0
N#CCCCC[N+]12CN3CN(CN(C3)C1)C2,-,0[13.5 µM],0
CC(O)(CS(=O)(=O)c1cccc(C(F)(F)F)c1)C(=O)Nc1cccc(C(F)(F)F)c1 (centres undefined),0,0,0
CCOP(=S)(OCC)SCC(=O)NC(C)(CC)C(=O)O (centres undefined),-111,0,0
O=C(NCc1ccc(C(=O)N2CCC3(CC2)OCCO3)cc1)c1ccc2c(c1)OCO2,0,0,0
CC1(C)C(O)CC(O)[C@]2(C)C1CC(=O)[C@]1(C)C2CC[C@@]2(C)C(c3ccoc3)OC(=O)C3OC321 (some centres undefined),-,0,0
CC(=O)[C@H]1CC[C@H]2[C@@H]3CCC4=CC(=O)CC[C@]4(C)[C@H]3CC[C@]12C,0,11µM!,0
CCCc1[nH][nH]c(=O)c1C(c1ccccc1)C(C#N)C#N (centres undefined),?,22µM,?
O=[As](O)(O)c1ccc(N=Nc2ccc([As](=O)(O)O)cc2)cc1,-,0[13.5 µM],0
C[C@]12C=CC(=O)C=C1CCC1C2=CC[C@]2(C)[C@@H](C(=O)CN3CCN(c4cc(N5CCCC5)nc(N5CCCC5)n4)CC3)CC[C@@H]12 (some centres undefined),-,?,0
CC(=O)Nc1ccc(S(=O)(=O)N2CCSC2c2ccc(C)cc2)cc1 (centres undefined),0,?,0
O=C(c1ccc2c(=O)n(Cc3ccc4c(c3)OCO4)c(=S)[nH]c2c1)N1CCC2(CC1)OCCO2,0,?,32µM
CC(C)C[C@H](NC(=O)[C@H](Cc1ccccc1)NC(=O)CNC(=O)[C@H](CO)NC(=O)[C@@H](N)Cc1ccc(O)cc1)C(=O)N[C@H](C(=O)O)[C@H](C)O,-,0,-
Cn1ccc(NC(=O)CCl)n1,-,20µM,-
C=CC1CN2CCC1CC2C(OC(=O)OCC)c1ccnc2ccc(OC)cc12 (centres undefined),-,0,0
O=C1NC(=O)N(c2ccc3c(c2)OCO3)C(=O)/C1=C/c1ccc(N2CCCCC2)o1,0,0,0
CN1C(=O)C(=Cc2ccc(N3CCCCC3)o2)C(=O)N(C)C1=S,-100,14µM,0
C[C@@H]1CC([C@H](O)CC2CC(=O)NC(=O)C2)C(=O)[C@@H](C)C1 (some centres undefined),-,0,-
CCCc1[nH][nH]c(=O)c1C(c1ccc(Cl)cc1)C(C#N)C#N (centres undefined),0,?,16µM
C[C@@]12CCC3C(CCC4=CC(=O)CC[C@]43C)C1CCC2O (some centres undefined),-,0,0
OCCN(CCO)CCO,-,0,0
SMILES,PNC assembly inh,ALDH1A1 block,HPGD inh
O=[N+]([O-])c1ccc(F)c([N+](=O)[O-])c1,-,20µM,0
COC(=O)[C@@H]1C[C@H]2CC[C@H](O)C[C@H]2N1CC1CC1,-,0,0
COc1cc2c(cc1OC)[C@@H]1C(=O)c3ccc4oc(C(C)C)cc4c3OC1CO2 (some centres undefined),-,0,?
CN1C(=O)C(=Cc2c(OCc3cnc(Cl)s3)ccc3ccccc23)C(=O)N(C)C1=O,-,2.2µM,-
O=C1CC(N2CC=C(c3ccc(F)cc3)CC2)C(=O)N1c1ccc(F)cc1 (centres undefined),0,?,0
c1ccc(N=NNc2ccccc2)cc1,-,0,0
CC(=O)[C@@H]1CC[C@@H]2[C@@H]3CCC4=CC(=O)CC[C@@]4(C)[C@H]3CC[C@]21C,-,0,0
CCOC(=O)c1ccc(N2C(=O)CC(N3CC=C(c4ccc(F)cc4)CC3)C2=O)cc1 (centres undefined),0,3.5µM,28µM
O=C1CC(=O)N(c2ccc3c(c2)OCO3)C(=O)N1,-95,0,0
CC1OC1P(=O)(O)O (centres undefined),-,0,0
CC/C=C\C/C=C\C/C=C\C/C=C\C/C=C\CCCC(=O)NCCO,-,0,0
CCCCCCCCc1[se]c2ccccc2c1I,-,0,0
